# The list shows a part of the results. A number with no mark means an inactive call. Calls of active or inactive are those of the source.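 The calls were made as follows: active = cell growth inhibition above the hit limit set in the earlier mutant JAK2 cell screen (cut at about 27% in these data); inactive = the rest.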
# Assay: growth loss in parental Ba/F3 cells – cell-based, murine pro-B, CellTiter-Glo luminescence, counter-screen for JAK2V617F inhibitor project (AID 1520);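 also: plate controls were DMSO-treated cells for no effect and JAK Inhibitor I control wells for full effect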
# Conditions: Ba/F3 parental viability, at 5.6 µM, hits give high values, cells kept alive by added IL-3
row,Compound,inhibition
1,CSCC(=O)N1CCCC(C(=O)c2cc(F)ccc2F)C1 (stereo not drawn),-3.79%
2,COc1cc(OC)cc(C(=O)N[C@H](C(=O)Nc2nc3ccccc3[nH]2)C(C)C)c1,86% (active)
3,Cc1cccc(NC(=O)c2ccc([N+](=O)[O-])o2)c1,10.6%
4,COc1ccc(Cc2nnc(N/N=C/c3ccccc3O)[nH]c2=O)cc1OC,85.6% (active)
5,Cc1ccc(S(=O)(=O)C2(S(=O)(=O)c3ccc(C)cc3)CCCC2)cc1,32.1% (active)
6,O=C(CCl)Nc1ccc(Sc2ccc(NC(=O)CCl)cc2)cc1,47.3% (active)
7,Cc1ccc(NC(=S)N(CCCN2CCC(C)CC2)Cc2ccco2)cc1,28.7% (active)
8,COc1cc(OC)c(C(=O)NC2CCCCCC2)cc1OC,-5.51%
9,COc1ccc(-c2csc(Nc3ccc(O)cc3)n2)cc1,63% (active)
10,Oc1ccc(/C=N/Nc2ccc(C(F)(F)F)cn2)cc1O,76.2% (active)
11,CCn1c(/C=C/c2ccc([N+](=O)[O-])o2)nc2ccccc2c1=O,106% (active)
12,O=C(CCl)N(Cc1cccc([N+](=O)[O-])c1)c1cccc(Cl)c1,87.5% (active)
13,c1ccc2c(c1)CSc1sccc1C2=C1CCNCC1,0.77%
14,N#C/C=C\Oc1ccc(Cl)cc1N,-2.4%
15,Cn1c(CCN2CCCCCC2)nc2cc(NC(=O)Nc3ccccc3)ccc21,-5%
16,CCC1CCCCN1CCCNC(=O)c1cc2c(Cl)nc3ccccc3c2s1 (stereo not drawn),0.54%
17,CCCc1nc2ccccc2c(=O)n1/N=C/c1ccc(O)c(O)c1,1.92%
18,COc1ccccc1N1CCN(Cc2ccc(OC)c3ccccc23)CC1,-5.1%
19,O=c1oc2ccccc2cc1-c1cn(-c2ccccc2)c(=S)[nH]1,50% (active)
20,CCCn1c(NC(=O)C23CC4CC(CC(O)(C4)C2)C3)nc2ccccc21,-7.65%
21,COc1ccc(OC)c(Nc2nc(-c3ccc(O)c(O)c3)cs2)c1,72.9% (active)
22,CN(Cc1ccc2nsnc2c1)Cc1nc(Cc2cccc(F)c2)no1,-7.97%
23,Cc1ccc(C2=NN(C)c3nc4ccccc4n3C2)cc1,-0.44%

# — PubChem BioAssay AID1520 (The Scripps Research Institute Molecular Screening Center, 2009)
